# High-throughput results (PubChem)
# The full list was thinned out, with hits kept by preference.
# STK33 inh: human STK33 kinase inhibition | Q9BYT3 | ADP-Glo luminescence, MBP substrate | inhibition, % at 12.5 µM | 27,000 tested, 0.44% active | AID 2322; in the data active = inhibition above about 20%
# Target sequence (Q9BYT3 whole entry, looked up): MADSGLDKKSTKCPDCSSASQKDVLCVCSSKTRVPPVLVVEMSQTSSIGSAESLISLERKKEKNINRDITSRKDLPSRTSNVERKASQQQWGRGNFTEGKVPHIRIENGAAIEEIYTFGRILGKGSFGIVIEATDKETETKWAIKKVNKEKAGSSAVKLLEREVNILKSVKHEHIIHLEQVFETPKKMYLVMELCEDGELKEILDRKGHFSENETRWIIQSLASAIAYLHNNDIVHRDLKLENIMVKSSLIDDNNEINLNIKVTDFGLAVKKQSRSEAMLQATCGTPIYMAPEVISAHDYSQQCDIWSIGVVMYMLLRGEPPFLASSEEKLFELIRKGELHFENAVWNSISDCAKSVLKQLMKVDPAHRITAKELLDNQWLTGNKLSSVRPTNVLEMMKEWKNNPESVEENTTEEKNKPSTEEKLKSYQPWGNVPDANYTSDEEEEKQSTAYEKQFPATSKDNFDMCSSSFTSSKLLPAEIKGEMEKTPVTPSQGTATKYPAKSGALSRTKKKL
# NOMO-1 viab: STK33 inhibitor candidate reducing NOMO-1 cell viability; NOMO-1 AML viability, CellTiter-Glo luminescence, 72 h; AID 2330; 37,000 tested, 7.5% active; inhibition, % (test concentration not listed); in the data active = inhibition above about 80%
# PD-1 reverse act: activators reversing PD-1 mediated T-cell inhibition. AID 2316. primary human CD4 T cells, PD-L1 beads, CellTiter-Glo 96 h. activation, % (test concentration not listed). 29,000 tested, under 10 active; call rule not given here
# A number is an active result; . = inactive; ? = inconclusive; / = not tested or not shown.
SMILES,STK33 inh,NOMO-1 viab,PD-1 reverse act
COc1ccc(NC(=O)C(C)Oc2ccccc2)c([N+](=O)[O-])c1 (stereo not drawn),.,.,/
C=CCn1c(-c2ccc(OC)cc2)c(C)sc1=Nc1ccc(C)cc1,/,.,.
C[C@@H]1CN([C@H](C)CO)C(=O)c2cccc(NS(=O)(=O)c3ccccc3)c2O[C@@H]1CN(C)Cc1ccc(-c2ccccc2)cc1,/,.,.
COc1ccc(S(=O)(=O)Nc2cccc3c2O[C@@H](CN(C)Cc2ccc(C(=O)Nc4ccccc4N)cc2)[C@@H](C)CN([C@H](C)CO)C3=O)cc1,/,110.3,.
Oc1c(C(Nc2ccccn2)c2cccc(F)c2)cc(Cl)c2cccnc12 (stereo not drawn),.,113,/
COc1ccc(NC(=O)CSc2ncccn2)cc1Cl,.,.,.
Cc1nn(C(=O)Cn2nc([N+](=O)[O-])cc2C)c(C)c1Cl,.,.,/
O=C(Nc1ccc(Cl)cc1)c1ccccc1NS(=O)(=O)c1cccc2cccnc12,.,.,.
COCc1cc(=O)[nH]c(SCC(=O)C(C)(C)C)n1,/,.,.
COc1c(O)c(O)cc2ccc3cccc(O)c3c12,.,.,.
C[C@@H]1CN([C@H](C)CO)C(=O)c2cccc(NS(=O)(=O)c3ccc(Cl)cc3)c2O[C@H]1CN(C)Cc1ccc(-c2ccccc2)cc1,/,.,/
O=C(c1cccs1)N1c2ccccc2Sc2ccccc21,/,.,.
COc1ccc(NC(=O)CCCC(=O)O)cc1,.,.,/
Cc1ccc(S(=O)(=O)Nc2cccc3c2O[C@@H](CN(C)Cc2ccc(Oc4ccccc4)cc2)[C@@H](C)CN([C@H](C)CO)C3=O)cc1,/,86,.
CC1OC(O[C@H]2CC[C@@]3(C)C(CC[C@]4(C)C3CC=C3C5CC(C)(C)CC[C@]5(C(=O)OC5OC(CO)C(OC6OC(CO)C(O)C(O)C6O)C(O)C5O)CC[C@]34C)C2(C)C)C(O)C(O)C1OC1OCC(O)(COC2OCC(O)C(OC3OCC(OC4OCC(O)(CO)C4O)C(O)C3O)C2O)C1O (stereo partly drawn),.,.,.
CCc1nc2c(cnn2-c2ccccc2)c(=O)n1CCc1ccccc1,/,113.2,.
CCc1ccc(-c2nc3cc(NC(=O)COc4ccc([N+](=O)[O-])cc4)ccc3o2)cc1,.,.,.
COc1ccc(C)cc1NC(=O)CN(c1ccc(F)c(Cl)c1)S(C)(=O)=O,.,.,/
Cc1ccc(NC(=O)c2ccco2)c(NC(=O)COc2ccccc2Cl)c1,.,.,/
O=C(NCc1ccccn1)C1CCCN(S(=O)(=O)c2ccc(F)cc2)C1 (stereo not drawn),.,.,.
COc1ccc(CN2C(=O)C(O)(CC(=O)c3c(C)n[nH]c3C)c3ccccc32)cc1OC (stereo not drawn),.,.,.
Cc1cc(Cl)c(S(=O)(=O)N2CCCCC2)cc1OCC(N)=O,.,.,.
CS(=O)(=O)N(CC(=O)NC1CCCCC1)c1ccc(F)c(Cl)c1,.,.,.
COc1ccc(C(=O)c2oc3ccccc3c2NC(=O)COc2ccc(C)cc2)cc1,.,.,.
C[C@@H]1CN([C@@H](C)CO)C(=O)Cc2cc(NS(=O)(=O)c3ccccc3)ccc2O[C@@H]1CN(C)Cc1ccc(C(F)(F)F)cc1,.,.,/
SMILES,STK33 inh,NOMO-1 viab,PD-1 reverse act
Cc1ccc(-c2nc3cc(Cl)cc(Cl)c3o2)cc1NC(=O)COc1ccc([N+](=O)[O-])cc1,.,.,.
COC(=O)c1ccccc1NC(=O)c1ccc(NC(=O)CSc2ccc(C)cc2)cc1,.,.,/
O=C1C(Nc2ccccc2)=CC(=O)c2ncccc21,.,141.7,.
COc1cccc2cc(-c3nnc(SCC(=O)Nc4ccc5ccccc5c4)n3C)oc12,.,.,.
CCOc1ccccc1-c1nnc(SCC(=O)Nc2ccc(I)cc2)o1,.,119,.
C[C@@H]1CN([C@H](C)CO)C(=O)Cc2cc(NS(=O)(=O)c3cccs3)ccc2O[C@@H]1CN(C)Cc1ccc(Oc2ccccc2)cc1,.,118,/
CS/C(=N\S(=O)(=O)c1cc(C(F)(F)F)cc(C(F)(F)F)c1)N1CCOCC1,/,.,.
C[C@H]1CN([C@@H](C)CO)C(=O)c2cc(NC(=O)CCC(F)(F)F)ccc2O[C@@H]1CN(C)Cc1ccc(C(=O)Nc2ccccc2N)cc1,/,?,.
CC(C)(C)c1ccc(OCc2nnc(Sc3ccc([N+](=O)[O-])cn3)n2-c2ccccc2)cc1,.,109,.
C[C@H]1CN([C@@H](C)CO)C(=O)c2cccc(NC(=O)C3CCCCC3)c2O[C@@H]1CN(C)Cc1ccc(Cl)c(Cl)c1,/,91,.
COc1ccc(CN(C)C[C@@H]2Oc3c(NS(=O)(=O)c4ccc(OC)cc4)cccc3C(=O)N([C@@H](C)CO)C[C@H]2C)cc1,/,.,/
C[C@H]1CN([C@@H](C)CO)C(=O)Cc2cc(NC(=O)Nc3ccc4c(c3)OCO4)ccc2O[C@H]1CN(C)S(=O)(=O)c1ccc(F)cc1,/,128,/
CN1C(=O)C(O)(CC(=O)c2ccccn2)c2cc(Br)ccc21 (stereo not drawn),.,117,.
Cc1ccc(-n2c(SCC(=O)Nc3c(Cl)cccc3Cl)nnc2-c2ccncc2)cc1,.,.,/
COc1cc(CSc2nnnn2-c2ccc(C)cc2C)cc(OC)c1OC,/,.,.
C[C@@H]1CN([C@H](C)CO)C(=O)c2cc(NC(=O)Cc3cn(C)c4ccccc34)ccc2O[C@H]1CN(C)Cc1ccc(C(=O)Nc2ccccc2N)cc1,/,.,.
CCCCCCCCCC/C=C\CCCCCCCc1cccc(O)c1C(=O)O,.,119,.
Cc1cc(I)cnc1NC(=S)NC(=O)c1ccco1,.,.,.
NS(=O)(=O)c1ccc(NC(=O)CSc2nnc(-c3ccccc3F)n2-c2ccccc2)cc1,.,.,/
O=C(CC1(O)C(=O)N(Cc2cccc3ccccc23)c2ccccc21)c1ccccc1[N+](=O)[O-] (stereo not drawn),.,114,.
CC(=O)O[C@@H]1CC2C(C)(C)C=CC(=O)[C@]2(C)C2CC[C@@]3(C)[C@H](c4ccoc4)OC(=O)C4OC43[C@@]21C (stereo partly drawn),.,.,.
C[C@@H]1CN([C@@H](C)CO)C(=O)c2cccc(NC(=O)CCCCCC(=O)Nc3ccccc3N)c2O[C@@H]1CN(C)S(=O)(=O)c1ccc(F)cc1,/,92,.
C/C=C1/CN2CCC1C(CO)(C(=O)OC)c1[nH]c3ccccc3c1C2 (stereo not drawn),.,/,/
COc1ccc(CCNC(=O)c2ccc(-c3cccc(C(F)(F)F)c3)o2)cc1OC,.,.,.
COc1ccc(OC)c(S(=O)(=O)Nc2ccc(NC(C)=O)cc2)c1,.,.,/
SMILES,STK33 inh,NOMO-1 viab,PD-1 reverse act
C[C@@H]1CN([C@@H](C)CO)C(=O)c2cc(NC(=O)CCCCCC(=O)Nc3ccccc3N)ccc2O[C@H]1CN(C)Cc1ccccc1,/,.,.
C[C@H](CO)N1C[C@H](C)[C@H](CN(C)Cc2ccc(-c3ccccc3)cc2)Oc2ccc(NS(=O)(=O)c3cccs3)cc2C1=O,/,.,.
C[C@@H]1CN([C@@H](C)CO)C(=O)Cc2cc(NC(=O)Nc3ccccc3)ccc2O[C@@H]1CN(C)Cc1ccc(-c2ccccc2)cc1,.,.,.
COc1ccc(Cl)cc1N1CCN(CCNC(=O)Nc2ccccc2C)CC1,.,.,/
C[C@H](CO)N1C[C@H](C)[C@H](CN(C)C(=O)NC2CCCCC2)Oc2c(NS(=O)(=O)c3ccc(Cl)cc3)cccc2C1=O,/,88,.
CN1C(=O)c2ccccc2-n2c(nc3ccccc3c2=O)[C@@]12O[C@H]2c1ccccc1,.,104,.
Cc1cc(N(CC(=O)NC2CCCCCC2)S(C)(=O)=O)ccc1Br,.,.,.
C=C1C(=O)O[C@H]2[C@H]1[C@@H](OC(=O)C(C)CO)C[C@@]1(C)[C@H](O)CCC(=O)[C@H]21 (stereo partly drawn),.,/,/
